High-throughput results deposited in PubChem BioAssay by National Center for Advancing Translational Sciences (NCATS).
A selection: hits, their analogues and other compounds. The true share with any hit is near 3.7%.
HTT promoter inh – HTT promoter inhibition | HEK293 HTT promoter firefly luciferase reporter, 24 h | Potency, µM (doses to about 57.5 µM), usual class: inhibitors | 48,000 compounds, 0.93% hits; also: nearly all actives have a fitted effect of over 50% in size
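Luminescence was read after Dual-Glo reagent and a 10 min room-temperature incubation. Values were normalized to vehicle (0% activity) and zero RLU (-100% activity). Reporter HEK293 cells had been exposed to compounds (up to 57.5 uM final) for 24 h.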
FH mod – Identification of activators of human fumarate hydratase by quantitative high-throughput screening; 54,000 compounds, 0.22% hits; AID 1347055, 2019; FH coupled MDH/diaphorase resazurin fluorescence, 15 min; Fumarate hydratase, mitochondrial (Homo sapiens), P07954; Potency, µM (titrated, usually from 79.9 µM), most hits filed as inhibitors; also: the screen sought activators but most active calls are inhibition curves; nearly all actives have a fitted effect of over 45% in size
HTT-AS act – HTT-AS promoter activation | AID 1508624 | 48,000 compounds, 0.24% hits | Potency, µM (highest dose often 57.5 µM), actives largely listed as activators | HEK293 HTT-AS promoter firefly luciferase reporter, 24 h; response scale: percent change from vehicle, -100% = no light; also: nearly all actives have a fitted effect of over 55% in size
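HEK293 cells carrying firefly luciferase reporters were seeded at 2,500 per well in Opti-MEM and cultured for 24 h. They were then treated with compounds at up to 57.5 uM final for 24 h at 37 degrees C before Dual-Glo luminescence readout.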
GALC G270D act – galactocerebrosidase G270D activity enhancement, cell-based; Potency, µM (top dose mostly 57.5 µM), hits mostly activators; 145M-Twi-hGALC-G270D cells (Twitcher mouse brain line with human GALC G270D), HMU-beta-Gal fluorescence, 48 h; 45,000 compounds, 0.1% hits; P54803; also: nearly all actives have a fitted effect of over 65% in size
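Fluorescence readout: HMU-β-gal cleavage by mutant GALC (0.1 mM final, citrate/phosphate pH 5.2 with 1 mg/mL taurocholate), stopped with carbonate/bicarbonate plus Triton X-100. Cells: murine Twitcher 145M-Twi expressing human G270D GALC; qHTS for activators.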
DRV1 agonist – GPR32 (DRV1) agonism, beta-arrestin recruitment | O75388 | CHO-K1 GPR32 beta-arrestin PathHunter luminescence, 90 min; zero percent set by DMSO-only wells | activation, % at 76.9 µM | 48,000 compounds, 2.5% hits;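 active = activation of at least 60% and not above a set upper limit, about 1 call in 100 departs from these limits; inconclusive = activation of 40% to 60%, or above that upper limit; inactive = activation under 40%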
Target sequence (O75388 whole entry, looked up): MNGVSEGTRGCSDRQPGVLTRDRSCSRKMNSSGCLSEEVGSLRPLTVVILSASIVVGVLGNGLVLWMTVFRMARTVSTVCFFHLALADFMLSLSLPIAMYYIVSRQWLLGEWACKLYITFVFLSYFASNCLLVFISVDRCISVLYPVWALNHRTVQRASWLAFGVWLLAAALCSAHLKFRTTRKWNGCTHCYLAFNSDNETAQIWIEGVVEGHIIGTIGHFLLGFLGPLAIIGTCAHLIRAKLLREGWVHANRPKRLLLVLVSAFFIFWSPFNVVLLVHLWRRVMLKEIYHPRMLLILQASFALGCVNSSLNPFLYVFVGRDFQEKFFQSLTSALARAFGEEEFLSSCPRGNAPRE
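CHO-K1 cells stably expressing ProLink-tagged GPR32 and Enzyme Activator-tagged beta-arrestin were seeded at 2,500 cells/well overnight, exposed to compounds for 90 min at 37 °C, then read by beta-Gal complementation chemiluminescence after 1 h detection reagent.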
B2AR arrestin ag – agonists recruiting beta-arrestin to human beta2-adrenergic receptor | P07550 | HTLA Tango cells, beta-arrestin recruitment, luciferase luminescence, 18 h | Potency, µM (titrated, usually from 46.1 µM), most hits filed as activators | 44,000 tested, under 10 active
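Receptor–beta-arrestin recruitment read by tTA-responsive luciferase: compound titrations (up to 46 µM) incubated 18 h with Tango cells, then luminescent substrate 15 min at room temperature. Concentration-response fits classified by r2, efficacy and activity.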
Hits are given with their value; i = inactive; ? = inconclusive; nt = no result given; ! = repeats disagree. Unless noted, calls follow the shape of the dose curve; as a rule, active = well fitted curve in the direction sought with a large enough effect; inconclusive = small, poorly fitted or top-dose-only effect, or another doubt; inactive = no such curve, though single readings can be large; an effect the other way counts as inactive or inconclusive.

SMILES	HTT promoter inh	FH mod	HTT-AS act	GALC G270D act	DRV1 agonist	B2AR arrestin ag
COc1ccc(CC(=O)NCC(c2cccs2)S(=O)(=O)c2ccc(F)cc2)cc1 (stereo unspecified)	i	i	i	i	i	i
COc1nc2sc(C(=O)NC3CC3)c(N)c2c(C)c1Cl	nt	i	nt	nt	nt	nt
COC(=O)C1=CO[C@@H](O[C@@H]2O[C@H](CO[C@@H]3O[C@H](CO)[C@@H](O)[C@H](O)[C@H]3O)[C@@H](O)[C@H](O)[C@H]2O)[C@@H]2C(CO)=CC[C@H]12	nt	i	nt	nt	nt	nt
COc1ccc(OCC(=O)Nc2cc(-c3cccc(Cl)c3)nn2-c2ccccc2)cc1	i	i	?	i	100	i
Cc1cccc(N2CCN(c3ncnc4c3nc3n4CCCCC3)CC2C)c1 (stereo unspecified)	5µM	?	i	i	i	i
CCc1ccc(NC(=O)C2CCC(CNS(=O)(=O)c3ccc4c(c3)CC(C)N4C(C)=O)CC2)cc1 (stereo unspecified)	?	i	i	i	i	i
C[C@@]1(C2CCCC2)Cc2cc(OCC(=O)O)c(Cl)c(Cl)c2C1=O	nt	?	nt	nt	i	nt
Cc1cc(NCc2ccc(Cl)cc2)n2cnnc2n1	25µM	i	i	i	i	i
Nc1ncnc2c1ncn2CCNCCCCCO	nt	i	nt	nt	nt	nt
O=C(NCCc1ccccc1)c1ccc2c(c1)N(Cc1ccc(F)cc1Cl)C(=O)CS2	i	i	i	i	108	i
Cc1ccc(-n2ncc3c(N4CCN(CCO)CC4)ncnc32)cc1Cl	i	i	?	i	65	i
COc1ccc(NC(=O)C2CCN(c3ccc(Sc4ccc(C)cc4)nn3)CC2)cc1	i	i	i	i	64	i
O=S(=O)(NCCc1csc(-c2ccc(F)cc2)n1)c1ccc(Cl)cc1	?	?	i	i	63.6	i
Cc1ccc(CN2CCCn3nc(C(=O)NCc4cc(C)ccc4C)cc3C2=O)cc1	28µM	i	i	i	i	i
Cc1ccc(S(=O)(=O)NCCc2csc(-c3cccc(F)c3)n2)cc1	?	?	i	i	80.0	i
COCCN1C(=O)c2[nH]nc(-c3cc(C)ccc3O)c2C1c1ccc(C(C)C)cc1 (stereo unspecified)	i	i	i	i	i	i
CCCCN1C(=O)c2[nH]nc(-c3ccccc3O)c2C1c1ccc(OCc2ccccc2)cc1 (stereo unspecified)	25µM	i	i	i	i	i
CCc1ccccc1S(=O)(=O)Cc1ccc(C(=O)NCc2ccc(Cl)cc2)o1	?	i	i	i	?	i
C/C=C/C=C/c1cc2c(C=O)c(O)c(CC=C(C)C)cc2o1	nt	i	nt	nt	nt	nt
COc1ccc(C)c2sc(N3CCN(C(=O)c4cccc(F)c4)CC3)nc12	i	i	i	i	i	i
O=C(Nc1ccc(F)cc1F)c1cc2c(=O)n3ccccc3nc2s1	i	i	i	22µM	i	i
COc1ccc(-c2c(C)nn3c(NCCN4CCOCC4)cc(C)nc23)cc1OC	nt	i	nt	nt	nt	nt
CN(Cc1ccccc1)S(=O)(=O)c1ccc(F)c(C(=O)Nc2cc(Cl)cc(Cl)c2)c1	i	i	i	i	i	i
Cc1ccc(Cl)cc1N1CCN(C(=O)c2ccc3nc(N4CCC(C)CC4)sc3c2)CC1	3.5µM	i	i	i	i	i
COC(=O)CSc1nnc2n(-c3ccccc3)c(=O)c3c4c(sc3n12)COC(C(C)C)C4 (stereo unspecified)	i	i	i	i	65	i
SMILES	HTT promoter inh	FH mod	HTT-AS act	GALC G270D act	DRV1 agonist	B2AR arrestin ag
COc1ccc(-c2ccc3c(N4CCOCC4C)nc(N4CCOCC4C)nc3n2)cc1CO (stereo unspecified)	nt	i	nt	nt	nt	nt
COc1ccc(Cl)cc1NC(=O)c1sc2nc(-c3ccc(OC)c(OC)c3)ccc2c1N	?	i	i	11µM	i	i
COc1ccc(C2C=C(c3ccc(Cl)cc3)Nc3nc(-c4ccc(Cl)cc4)nn32)cc1 (stereo unspecified)	25µM	i	i	i	i	i
O=C(CS(=O)(=O)c1cccc2nsnc12)N1CCN(c2cccc(C(F)(F)F)c2)CC1	i	i	i	i	88	i
COc1ccc(C(=O)C2CCN(CC(=O)N(Cc3nc4c(c(=O)[nH]3)COCC4)CC3CC3)CC2)cc1	nt	i	nt	nt	nt	nt
CC(C)C1C(OC(=O)/C=C/c2ccccc2)CC2(C)OC2CCC2(C)OC2C1O (stereo unspecified)	nt	i	nt	nt	nt	nt
O=c1cc(-c2ccccc2)oc2c(O)c(O)ccc12	nt	16µM	nt	nt	nt	nt
CC1(CO)CC(O)C2(C)CCC3(C)C(=CCC4C5(C=O)CCC(OC6OC(C(=O)O)C(O)C(O)C6OC6OC(C(=O)O)C(O)C(O)C6O)C(C)(C)C5CCC43C)C2C1 (stereo unspecified)	nt	i	nt	nt	nt	nt
COC(=O)N[C@H](C(=O)N1[C@@H]2CC[C@@H](C2)[C@H]1c1nc2ccc(-c3ccc4c(c3)C(F)(F)c3cc(-c5cnc([C@@H]6CCC7(CC7)N6C(=O)[C@@H](NC(=O)OC)C(C)C)[nH]5)ccc3-4)cc2[nH]1)C(C)C	nt	i	nt	nt	nt	nt
CCOC(=O)c1ccc(Nc2nc3nonc3nc2Nc2cccc(C)c2C)cc1	2.2µM	?	i	i	i	i
CC(C)NCC(O)c1ccc2ccccc2c1 (stereo unspecified)	i	i	i	i	68	nt
COc1ccc(-c2noc(CSc3nc4ccccc4[nH]3)n2)cc1OC	?	i	i	i	67	i
CC1Cc2cc(S(=O)(=O)NCc3ccccc3)ccc2N1C(=O)C1CCC1 (stereo unspecified)	?	i	i	i	i	i
CC1=C(C)C(=O)C(CCCCC#CCCCC#CCO)=C(C)C1=O	i	28µM	i	i	i	nt
Cc1ccc(S(=O)(=O)NCCc2csc(-c3ccc(Cl)cc3)n2)cc1	?	?	i	i	?	i
C=C(C(=O)OC)C1C(O)CC2(C)C(O)CCC(=O)C2C1O (stereo unspecified)	nt	i	nt	nt	nt	nt
O=C(/C=C/c1ccccc1)OC[C@H]1O[C@@H](OC(=O)c2cc(O)c(O)c(O)c2)[C@H](O)[C@@H](O)[C@@H]1O	nt	i	nt	nt	nt	nt
O=C1C(SCCO)=C(SCCO)C(=O)c2ccccc21	nt	7.9µM	nt	nt	i	nt
